Data published in PubChem BioAssay (NCATS).
Records with an inconclusive call do not appear. Calls of active or inactive are those of the source. Calls follow the shape of the dose curve; as a rule, active = well fitted cell-killing curve with a large enough effect; inconclusive = small, poorly fitted or top-dose-only effect; inactive = flat fitted curve, though single readings scatter.

assay: Cell Viability - LYMP2-011 (AID 969); conditions: LYMP2-011 lymphoblastoid cells viability; series mostly up to 92.2 µM; viability change, negative = cytotoxic: at the top concentration; also: nearly all actives have a fitted effect of over 60% in size;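 as to viability change, negative = cytotoxic: 0% = DMSO only and full inhibition = 92 µM tetraoctylammonium bromide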
From the text: NIH Chemical Genomics Center [NCGC]
NIH Molecular Libraries Screening Centers Network [MLSCN]
National Institutes of Environmental Health Sciences [NIEHS]
National Toxicology Program [NTP]
We have developed a 1536-well cell-based assay for quantitative high throughput screening (qHTS) against a number of cell lines to determine in vitro cytotoxicity of small molecules. This particular assay uses a human lymphoblastoid cell line (LYMP2-011) purchased from Coriell Institute for Medical Research.
NCGC Assay Protocol Summary:
The CellTiter-Glo luminescent cell viability assay (Promega) is a homogeneous method to measure the number of viable cells in culture. The end point readout of this assay is based on quantitation of intracellular ATP, an indicator of metabolic activity, using the luciferase reaction. Luciferase catalyzes the oxidation of beetle Luciferin to oxyluciferin and light in the presence of ATP. The luminescent signal is proportional to amount of ATP present.
Using the CellTiter-Glo luminescent cell viability assay, the amount of cellular ATP was measured in the lymphoblastoid cell line with complete culture medium following compound treatment for 24 hours. The assay was performed in opaque white Kalypsys 1536-well plates. In the screen, tetraoctylammonium bromide was used as positive control. Library compounds were measured for their ability to cause acute toxicity in the cell line, as reflected by a decrease in intracellular ATP levels, in a concentration-dependent manner. […] AC50 values were determined from concentration-response data modeled with the standard Hill equation.
qHTS protocol for CellTiter Glo lymphoblastoid cellular assay
[Step] [Parameter] [Value] [Description]
1. Reagent; 5 uL; 2500 lymphoblastoid cells/well
2. Time; 5 hr; 37 C incubation
4. Controls; 23 nL; Tetraoctylammonium bromide 6.4pM to 92 uM
5. Time; 24 hr; 37 C incubation
6. Reagent; 5 uL; CellTiter Glo reagent
7. Time; 30 min; Room Temperature
8. Detection; Luminescence; Viewlux plate reader
Keywords: cell viability, cytotoxicity, lymphoblastoid cell line, luminescence, NTPHTS, NTPHTS_NCGC, NIEHS, DSSTox, MLSMR, MLSCN, NIH Roadmap, qHTS, NCGC
Potency is read from the fitted curve at half-maximal effect.

Row | Structure (SMILES) | viability change, negative = cytotoxic | Potency
1 | Nc1ccc(N=Nc2ccccc2)c(N)c1 | -12.6% (inactive) | –
2 | c1ccncc1 | -0.558% (inactive) | –
3 | CC(=O)Nc1cccc(C)c1 | -5.06% (inactive) | –
4 | Oc1cc2c(cc1O)[C@H]1c3ccc(O)c(O)c3OC[C@@]1(O)C2 | – | 39.8 µM (active)
5 | CCc1ccc(C(c2ccc(CC)cc2)C(Cl)Cl)cc1 | -0.126% (inactive) | –
6 | CCNC(=S)NCC | -2.59% (inactive) | –
7 | N=C1C=CC(=C(c2ccc(N)cc2)c2ccc(N)cc2)C=C1 | – | 7.94 µM (active)
8 | C=Cc1cccc(C)c1 | -6.23% (inactive) | –
9 | CC(/C=C/C=C(C)/C=C/C(=O)O)=C\C=C\C=C(C)\C=C\C=C(C)\C=C\C(=O)O | -12.7% (inactive) | –
10 | C=CC1CO1 (stereo not given) | -5.48% (inactive) | –
11 | Cc1ccc2ccc3cccc4ccc1c2c34 | -7.17% (inactive) | –
12 | Nc1ccc(N)c(Cl)c1 | -23.6% (inactive) | –
13 | Cc1ccc(C(=O)O)cc1[N+](=O)[O-] | -3.93% (inactive) | –
14 | O=[N+]([O-])c1ccc(F)cc1F | -24.1% (inactive) | –
15 | COc1cc(-c2ccc(N=C=O)c(OC)c2)ccc1N=C=O | -3.34% (inactive) | –
16 | CC(C)S | -0.896% (inactive) | –
17 | O=[N+]([O-])c1ccccc1Nc1ccccc1 | 2.22% (inactive) | –
18 | OCC(CO)(CBr)CBr | 1.75% (inactive) | –
19 | CC(=O)c1ccc(Cl)c(Cl)c1Cl | 2.34% (inactive) | –
20 | NC(=O)Nc1nc2ccccc2[nH]1 | -3.57% (inactive) | –

Row | Structure (SMILES) | viability change, negative = cytotoxic | Potency
21 | O=C(O)/C=C/c1ccc(/C=C/C(=O)O)cc1 | -2.45% (inactive) | –
22 | CCCCC(CC)COP(=O)(OCC(CC)CCCC)OCC(CC)CCCC (stereo not given) | -8.25% (inactive) | –
23 | O=C1c2ccccc2C(=O)C1(O)O | -29.8% (inactive) | –
24 | NC(=O)c1ccc([N+](=O)[O-])cc1 | -4.29% (inactive) | –
25 | CCCCC(CC)COCCCN (stereo not given) | -13% (inactive) | –
26 | CC(C)(C)C(=O)C1C(=O)c2ccccc2C1=O | -26.9% (inactive) | –
27 | Cc1cc(=O)oc2cc(O)cc(O)c12 | -4.64% (inactive) | –
28 | CCN(CC)c1ccc2c(C)cc(=O)oc2c1 | -3.81% (inactive) | –
29 | S=C(NC1CCCCC1)NC1CCCCC1 | -8.36% (inactive) | –
30 | C=C1CC[C@H](O)C/C1=C/C=C1\CCC[C@]2(C)[C@@H]([C@H](C)CCCC(C)C)CC[C@@H]12 | – | 50.1 µM (active)
31 | CC(=O)OC(C(=O)c1ccccc1)c1ccccc1 (stereo not given) | -9.59% (inactive) | –
32 | c1ccc(CSCc2ccccc2)cc1 | 3.23% (inactive) | –
33 | O=[N+]([O-])c1cc(N(CCO)CCO)ccc1NCCO | -28.2% (inactive) | –
34 | C=CC(=O)CC | -0.869% (inactive) | –
35 | Cc1c2ccccc2c(C)c2c1ccc1ccccc12 | -6.67% (inactive) | –
36 | Nc1cc([N+](=O)[O-])ccc1O | -5.16% (inactive) | –
37 | Brc1cc(Oc2cc(Br)c(Br)c(Br)c2Br)c(Br)c(Br)c1Br | 3.64% (inactive) | –
38 | CCCCOC(=O)COc1ccc(Cl)cc1Cl | -0.959% (inactive) | –
39 | C/C=C/C=C/C=O | – | 50.1 µM (active)
40 | CCC(Cl)CC(Cl)C(Cl)C(Cl)C(Cl)C(C)Cl (stereo not given) | -2.61% (inactive) | –
